Out of some 370,000 compounds screened, about 660 (0.18%) were called active. This is one part of a sample in which actives are shown more often than they occur. No stated cut-off is given here; in the data, active means inhibition above about 11%; inactive means the rest.

Experimental findings from PubChem BioAssay AID720704 (The Scripps Research Institute Molecular Screening Center, 2013) are described below.

This experiment deals with 1-phosphatidylinositol 4,5-bisphosphate phosphodiesterase beta-3 (Homo sapiens) (UniProt Q01970). The experiment can be described thus: phospholipase C beta3 enzyme inhibition – biochemical, fluorescence, primary screen (AID 720704).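 Further: 0% = median of compound wells on plate and 100% = full blocker control.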 As to conditions: Purified PLC-beta3, fluorogenic substrate, at 12.2 µM, hits give high values.
1-phosphatidylinositol 4,5-bisphosphate phosphodiesterase beta-3 (Homo sapiens), sequence (Q01970 whole entry, looked up): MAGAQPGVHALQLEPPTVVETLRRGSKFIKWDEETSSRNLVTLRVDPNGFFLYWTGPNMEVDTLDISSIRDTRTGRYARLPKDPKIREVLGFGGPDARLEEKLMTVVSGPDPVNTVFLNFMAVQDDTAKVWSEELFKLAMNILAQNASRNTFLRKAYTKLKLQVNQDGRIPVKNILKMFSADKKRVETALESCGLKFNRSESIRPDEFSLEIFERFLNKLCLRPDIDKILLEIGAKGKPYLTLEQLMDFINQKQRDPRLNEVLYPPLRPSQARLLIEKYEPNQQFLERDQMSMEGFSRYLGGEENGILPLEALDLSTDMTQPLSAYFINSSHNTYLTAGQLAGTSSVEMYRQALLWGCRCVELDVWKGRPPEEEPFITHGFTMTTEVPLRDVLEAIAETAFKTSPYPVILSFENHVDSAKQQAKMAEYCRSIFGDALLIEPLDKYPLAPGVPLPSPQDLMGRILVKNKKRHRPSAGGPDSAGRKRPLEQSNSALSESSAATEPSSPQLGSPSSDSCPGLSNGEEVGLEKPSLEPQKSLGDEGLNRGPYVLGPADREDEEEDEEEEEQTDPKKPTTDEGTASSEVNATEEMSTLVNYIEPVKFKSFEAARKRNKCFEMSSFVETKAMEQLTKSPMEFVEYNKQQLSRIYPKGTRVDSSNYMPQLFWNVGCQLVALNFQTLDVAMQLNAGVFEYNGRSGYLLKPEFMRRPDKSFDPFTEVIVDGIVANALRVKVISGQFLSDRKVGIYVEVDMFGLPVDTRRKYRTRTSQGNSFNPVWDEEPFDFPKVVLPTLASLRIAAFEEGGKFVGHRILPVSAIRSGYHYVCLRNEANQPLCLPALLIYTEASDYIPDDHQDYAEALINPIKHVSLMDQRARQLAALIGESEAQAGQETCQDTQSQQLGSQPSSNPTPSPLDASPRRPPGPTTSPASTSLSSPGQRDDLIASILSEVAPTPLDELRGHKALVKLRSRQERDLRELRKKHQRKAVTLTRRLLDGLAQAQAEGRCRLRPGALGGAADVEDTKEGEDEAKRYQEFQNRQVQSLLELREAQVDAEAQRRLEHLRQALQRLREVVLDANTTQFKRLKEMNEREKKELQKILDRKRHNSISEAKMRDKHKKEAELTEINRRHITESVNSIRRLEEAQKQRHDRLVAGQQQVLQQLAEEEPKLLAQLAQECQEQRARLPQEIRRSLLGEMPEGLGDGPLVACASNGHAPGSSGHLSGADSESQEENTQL
Broadly, the inhibition is the drop in the measured response relative to a control, in per cent. `CCC(=NCc1ccco1)c1c(O)n(Cc2ccccc2)c(=O)[nH]c1=O`: the inhibition is 11.8% (active).
To `CN(C)CCCN=Cc1c(O)n(Cc2ccco2)c(=O)[nH]c1=O` belongs -6.13% (inactive).
With `CCCCn1c(O)c(C(CC)=NCc2ccco2)c(=O)[nH]c1=O` the figure was 7% (inactive); with `COC(=O)[C@@H]1C(OC(=O)c2ccccc2)CC2CCC1N2C` (stereo not given in full), -5.47% (inactive).
To `CCN1c2nc3c(C)cccn3c(=O)c2CC2(C(=O)N(C)C(=O)N(C)C2=O)C1C` (stereo not given) belongs -9.87% (inactive); to `c1ccc(CC2CCCCN2)cc1` (stereo not given), -1.27% (inactive); to `CC(C)(C)[C@]1(O)C[C@@H]2OC(=O)C[C@@]23C(=O)O[C@@H]2OC(=O)[C@H](O)[C@]213`, 11.8% (active).
As for `CN(C)/C=C(\C=[N+](C)C)c1[nH]ncc1[N+](=O)[O-]`, the inhibition was 3.86% (inactive).
With `Cc1cc(C)cc(NC(=S)NC2CC3CCCC(C2)N3Cc2cccs2)c1` (stereo not given) the figure was 5.75% (inactive); with `O=C(COC(=O)Cc1ccccc1)Nc1ccc(F)cc1`, 3.13% (inactive).
